The values below come from the supplement of paper PMC9844399.

Counter-ions that a name gives are not always drawn.
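Wherever MALAT1 nuclear FISH intensity, robust Z-score vs DMSO is given: High-content confocal imaging of branched-DNA amplified FISH in 384-well plates, Hoechst-defined nuclei, score is well value minus plate DMSO median over DMSO robust SD, four wells per compound.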
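Wherever nuclear count per well, robust Z-score vs DMSO is given: Hoechst-stained nuclei counted by automated confocal imaging of four fields per well in 384-well plates, with the robust Z-score based on the per-plate DMSO median and robust SD.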

The first assay relates to HeLa. The experiment in a line: nuclear count per well, robust Z-score vs DMSO; higher = more cells (less toxicity). The conditions noted are these: 10 µM; 6 h.
Regarding `O=c1oc(Cl)c(Cl)c2ccccc12` [3,4-dichloroisocoumarin], the “nuclear count per well” value amounted to 0.105. `CCN(CC)C(=O)/C(C#N)=C/c1cc(O)c(O)c([N+](=O)[O-])c1` [Entacapone]: the “nuclear count per well” value was found to be 0.686. The same measure, in the same setting: the figure for `O=C(/C=C/c1ccc(/C=C/C(=O)Nc2ccc(C3=NCCN3)cc2)cc1)Nc1ccc(C2=NCCN2)cc1` [GW4869 hydrate] is 0.457; for `Nc1ncnc2c1ncn2[C@@H]1O[C@H](CO)[C@@H](O)[C@H]1O` [Adenosine] it is 0.725. For `O=C(O)C(S)=Cc1c[nH]c2ccc(F)cc12`, the “nuclear count per well” value was -0.292.

The subject of a further assay is HeLa. The experiment in a line: MALAT1 nuclear FISH intensity, robust Z-score vs DMSO; higher = more nuclear MALAT1 lncRNA, active = -3 or less. The following applies: 10 µM; 6 h.
`c1cnc2cc3c(cc2n1)[C@@H]1CNC[C@H]3C1` [Varenicline Tartrate]: the “MALAT1 nuclear FISH intensity” value was 0.129 (inactive). As for `S=c1[nH]cnc2nc[nH]c12` [Mercaptopurine hydrate], the “MALAT1 nuclear FISH intensity” value was -1.26 (inactive). With `O=C1OCCN1/N=C/c1ccc([N+](=O)[O-])o1` [Furazolidone], the “MALAT1 nuclear FISH intensity” value was 1.18 (inactive). Regarding `CC(/C=C/C(=O)NO)=C\[C@@H](C)C(=O)c1ccc(N(C)C)cc1` [Trichostatin A], the “MALAT1 nuclear FISH intensity” value is 3.72 (inactive). Consider `CCCCC/C=C\C/C=C\C/C=C\C/C=C\CCCC(=O)O[C@@H](CO)COCCCCCCCCCCCCCCCC` [1-Hexadecyl-2-arachidonoyl-glycerol], for which the “MALAT1 nuclear FISH intensity” value was -0.812 (inactive). On to `Brc1c(NC2=NCCN2)ccc2nccnc12` [Brimonidine], for which the “MALAT1 nuclear FISH intensity” value was -1.1 (inactive).

For `C#C[C@]1(O)CC[C@H]2[C@@H]3CCC4=CC(=O)CC[C@@H]4[C@H]3C(=C)C[C@@]21CC` [Etonogestrel], the “MALAT1 nuclear FISH intensity” value is 0.892 (inactive). On the same count and under the same terms, then `COc1ccc2[nH]c([S@@+]([O-])Cc3ncc(C)c(OC)c3C)nc2c1` [Esomeprazole Potassium], with 0.0157 (inactive).
